Experimental data: the supplement of paper PMC10681739

Biological target: T1, ETS1 (UniProt P14921)
T1 sequence: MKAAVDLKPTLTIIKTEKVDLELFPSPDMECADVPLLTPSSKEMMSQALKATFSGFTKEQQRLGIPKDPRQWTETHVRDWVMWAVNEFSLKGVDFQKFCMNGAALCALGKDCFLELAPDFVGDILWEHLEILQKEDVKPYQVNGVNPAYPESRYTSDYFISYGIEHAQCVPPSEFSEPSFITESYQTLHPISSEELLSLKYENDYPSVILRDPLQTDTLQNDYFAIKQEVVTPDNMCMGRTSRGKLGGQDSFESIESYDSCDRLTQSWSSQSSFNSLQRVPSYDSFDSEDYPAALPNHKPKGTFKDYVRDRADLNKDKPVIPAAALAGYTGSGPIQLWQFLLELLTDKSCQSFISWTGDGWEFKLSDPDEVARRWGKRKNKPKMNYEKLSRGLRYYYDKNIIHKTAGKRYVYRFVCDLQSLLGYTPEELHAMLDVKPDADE
Assay: ETS1 binding intensity (PBM fluorescence) in presence of RUNX1, normalised to ETS1-only experiment (arbitrary fluorescence units); higher = stronger binding
Settings: ETS1 concentration 1 nM; RUNX1 concentration 25 nM
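Wherever RUNX1 binding intensity (PBM fluorescence) in presence of ETS1, normalised to RUNX1-only experiment is given: Full-length recombinant human ETS1 or RUNX1 bound to double-stranded 36-bp genomic probes on microarrays, detected by protein-specific primary antibody and Alexa488 secondary, spot fluorescence as median of four replicate spots.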

Going from CGGGCTGGGAGGAAGTGATGGCTGACCACAGAGGAG to TTACTGCCGGAACTTGGGACCTTTGTAACCACGTCT, the ETS1 binding intensity falls from 4610 to 586.

First: GATACCTAGAAGCCAGGAAACCGCGAGCTGCAGTCC
Second: AGGTTTTGAAAGAGGAAACCACATACCCGAAAACCA
The ETS1 binding intensity of the first is higher: 2130 for the first, 2030 for the second.

Compared with AGGTCTCCGGAAGTGGGTCTGCGGCGCGCGGGATGC, TGTCTTCAGGAAGTGTAGCAGGTGTTGAGGTCAAGC is lower in ETS1 binding intensity: 8540 for the first, 998 for the second.

First: GGGTGCAGACGGGAAGTTGCGGCTGCCAGCGAAGCT
Second: TCCCCTCTCCCCATCCGCCCGAGACCACAGCCACTC
The ETS1 binding intensity of the first is higher: 2530 for the first, 495 for the second.

Going from TGGAACAATGCTGCTTCCTGTGGGTGTCCCCCGGCC to TTTCTGAAACCCTCAGGATGTGGGTTTTCACACTGT, the ETS1 binding intensity rises from 1400 to 6900.

First: CCGATGGCGGCGGAACTGTGGTCAGGGCTGCCCTGA
Second: CTGAGACCTCGGGCAGGATGTGGCTTCCCCAGAGTT
The ETS1 binding intensity of the first is lower: 510 for the first, 7460 for the second.

Going from AGCCACATCCTGGACAAAAGCTGTGGTCTAGTAACC to GGACGCTTCCGGTGGAAGGGAGCTGTTGCGGGGCTT, the ETS1 binding intensity rises from 556 to 1660.

Going from TGCAATCAGGAAGCCTGCCCCTCTAGAACCACAAAA to GCAAACAGCACATCCGGTGTGGTCGACGGGTCCTCC, the ETS1 binding intensity rises from 1210 to 6160.

Going from GTTGTGCTCTTTCCTGCTTCCCGCAGTTTTTTAGTT to GCAGCTCTGGCAGGATGCGGTTAAATATGTATCCAC, the ETS1 binding intensity rises from 921 to 12700.

Going from GACAGAGGAAACTAGGTGTGACAACCACAAACAGCT to AGCACCCGGAAGTCGGAGCTGCGCACGCACCGCGGG, the ETS1 binding intensity rises from 651 to 1910.

First: GGGAGGTCACATCCTGCCCGCGGTCTCAGAAAAGCT
Second: GAAGCGCTGGGCGGAAGTGGCTGTGGCTTTGCCCTT
The ETS1 binding intensity of the first is lower: 989 for the first, 14300 for the second.

Going from ACACAGGAAGCAAAAGTTAAGCTATAAAACCCGCAA to CCCTCACCCCAGCTTTCCTGTGGTTAACCAAACCCC, the ETS1 binding intensity rises from 765 to 822.

First: CCTCACAGGGACTTCCTTCCCCGCGGTTCAGGAATC
Second: CACGCCTGCGGAAGATGAAAACCACACGTCATGCAG
The ETS1 binding intensity of the first is lower: 577 for the first, 803 for the second.

Compared with TTGCACACGTGGGCGGGAAGTGGTTAAGCGGCCTCA, ACTCACTTCCGTTTAGCTTATCAACCACCAAGAGAC is lower in ETS1 binding intensity: 4280 for the first, 1060 for the second.

Going from TTAGCACATCCTGGGTACACAGACCACAGCCTCCTC to TTACAATCATTTCCTCTCTGTGGTTTGGTGACAAAT, the ETS1 binding intensity rises from 475 to 2000.

First: GCCGGGCACTTCCTGTGGAGGCCGCAGCGGGTGCGC
Second: GCTAAGAGCAGGAAATGATCTGGGAACCACCATCAC
The ETS1 binding intensity of the first is lower: 1560 for the first, 3070 for the second.

First: GCTTCTTCAGCCACATCCTGACCACAGCCCAGATTC
Second: TTAGGCTCATGGGAAATGTGGTTTCTAAATCGCGGG
The ETS1 binding intensity of the first is higher: 1270 for the first, 639 for the second.

Going from GAGACACTCTGCTTCCTGCGGTGGAAGATTCAGTAT to TACCCCGCCGGAAGCCCCCTGCTCTGTGGGAACCGG, the ETS1 binding intensity rises from 482 to 3660.

Going from ACATGGTCTCGCTTCCTGTTTACACCACAGAAAGCT to TGTGATAAGGATGTTCGTGTGCCTTGTGGTCAGGTG, the ETS1 binding intensity falls from 4140 to 1710.

Going from CACCGCCGGAGTCCCGGATGTGGTTGCTAGGGCAGC to CTTCGACCCCGGAAGCGCTAACCACCCCGGGGGCCG, the ETS1 binding intensity falls from 14900 to 5880.

Biological target: RUNX1 (UniProt Q01196)
Assay: RUNX1 binding intensity (PBM fluorescence) in presence of ETS1, normalised to RUNX1-only experiment (arbitrary fluorescence units); higher = stronger binding
Settings: RUNX1 concentration 2 nM; ETS1 concentration 25 nM
Procedure: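 Cooperative gcPBM on 36-bp genomic probes with neighbouring ETS1 and RUNX1 sites. Recombinant human RUNX1 (2 nM) was incubated alone or with ETS1 (25 nM) and detected with anti-RUNX1 antibody plus Alexa488 secondary. Values are medians over 4 replicate spots; the RUNX1+ETS1 data were normalised to the RUNX1-only data. The probes sit in constant array flanks that are not printed.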

Sequence of RUNX1 (Q01196 whole entry): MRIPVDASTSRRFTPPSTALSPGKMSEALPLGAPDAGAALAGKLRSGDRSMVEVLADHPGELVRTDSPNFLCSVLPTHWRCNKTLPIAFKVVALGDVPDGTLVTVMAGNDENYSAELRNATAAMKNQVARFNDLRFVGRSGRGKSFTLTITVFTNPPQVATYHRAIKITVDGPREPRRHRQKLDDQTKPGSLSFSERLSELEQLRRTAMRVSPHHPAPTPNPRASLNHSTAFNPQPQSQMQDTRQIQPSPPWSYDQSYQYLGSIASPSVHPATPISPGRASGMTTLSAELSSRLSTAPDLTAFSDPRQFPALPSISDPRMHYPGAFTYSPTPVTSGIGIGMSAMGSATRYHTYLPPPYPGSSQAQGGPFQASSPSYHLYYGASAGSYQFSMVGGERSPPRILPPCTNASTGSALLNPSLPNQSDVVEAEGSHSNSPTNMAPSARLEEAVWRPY

Compared with CGGGCTGGGAGGAAGTGATGGCTGACCACAGAGGAG, TTACTGCCGGAACTTGGGACCTTTGTAACCACGTCT is lower in RUNX1 binding intensity: 1570 for the first, 875 for the second.

Going from GATACCTAGAAGCCAGGAAACCGCGAGCTGCAGTCC to AGGTTTTGAAAGAGGAAACCACATACCCGAAAACCA, the RUNX1 binding intensity falls from 1380 to 1160.

Compared with AGGTCTCCGGAAGTGGGTCTGCGGCGCGCGGGATGC, TGTCTTCAGGAAGTGTAGCAGGTGTTGAGGTCAAGC is lower in RUNX1 binding intensity: 3290 for the first, 914 for the second.

Compared with GGGTGCAGACGGGAAGTTGCGGCTGCCAGCGAAGCT, TCCCCTCTCCCCATCCGCCCGAGACCACAGCCACTC is higher in RUNX1 binding intensity: 1270 for the first, 1570 for the second.

First: TGGAACAATGCTGCTTCCTGTGGGTGTCCCCCGGCC
Second: TTTCTGAAACCCTCAGGATGTGGGTTTTCACACTGT
The RUNX1 binding intensity of the first is higher: 1330 for the first, 1100 for the second.

First: CCGATGGCGGCGGAACTGTGGTCAGGGCTGCCCTGA
Second: CTGAGACCTCGGGCAGGATGTGGCTTCCCCAGAGTT
The RUNX1 binding intensity of the first is lower: 921 for the first, 1180 for the second.

First: AGCCACATCCTGGACAAAAGCTGTGGTCTAGTAACC
Second: GGACGCTTCCGGTGGAAGGGAGCTGTTGCGGGGCTT
The RUNX1 binding intensity of the first is higher: 2020 for the first, 1950 for the second.

Compared with TGCAATCAGGAAGCCTGCCCCTCTAGAACCACAAAA, GCAAACAGCACATCCGGTGTGGTCGACGGGTCCTCC is higher in RUNX1 binding intensity: 892 for the first, 1830 for the second.

First: GTTGTGCTCTTTCCTGCTTCCCGCAGTTTTTTAGTT
Second: GCAGCTCTGGCAGGATGCGGTTAAATATGTATCCAC
The RUNX1 binding intensity of the first is lower: 1890 for the first, 7800 for the second.

First: GACAGAGGAAACTAGGTGTGACAACCACAAACAGCT
Second: AGCACCCGGAAGTCGGAGCTGCGCACGCACCGCGGG
The RUNX1 binding intensity of the first is lower: 785 for the first, 1210 for the second.

Compared with GGGAGGTCACATCCTGCCCGCGGTCTCAGAAAAGCT, GAAGCGCTGGGCGGAAGTGGCTGTGGCTTTGCCCTT is lower in RUNX1 binding intensity: 2080 for the first, 1620 for the second.

Going from ACACAGGAAGCAAAAGTTAAGCTATAAAACCCGCAA to CCCTCACCCCAGCTTTCCTGTGGTTAACCAAACCCC, the RUNX1 binding intensity rises from 1240 to 9960.

Compared with CCTCACAGGGACTTCCTTCCCCGCGGTTCAGGAATC, CACGCCTGCGGAAGATGAAAACCACACGTCATGCAG is lower in RUNX1 binding intensity: 1100 for the first, 915 for the second.

Compared with TTGCACACGTGGGCGGGAAGTGGTTAAGCGGCCTCA, ACTCACTTCCGTTTAGCTTATCAACCACCAAGAGAC is higher in RUNX1 binding intensity: 1210 for the first, 3210 for the second.

Compared with TTAGCACATCCTGGGTACACAGACCACAGCCTCCTC, TTACAATCATTTCCTCTCTGTGGTTTGGTGACAAAT is higher in RUNX1 binding intensity: 2140 for the first, 3180 for the second.

Compared with GCCGGGCACTTCCTGTGGAGGCCGCAGCGGGTGCGC, GCTAAGAGCAGGAAATGATCTGGGAACCACCATCAC is lower in RUNX1 binding intensity: 1780 for the first, 918 for the second.

First: GCTTCTTCAGCCACATCCTGACCACAGCCCAGATTC
Second: TTAGGCTCATGGGAAATGTGGTTTCTAAATCGCGGG
The RUNX1 binding intensity of the first is higher: 5070 for the first, 988 for the second.

Going from GAGACACTCTGCTTCCTGCGGTGGAAGATTCAGTAT to TACCCCGCCGGAAGCCCCCTGCTCTGTGGGAACCGG, the RUNX1 binding intensity rises from 1080 to 1270.

Going from ACATGGTCTCGCTTCCTGTTTACACCACAGAAAGCT to TGTGATAAGGATGTTCGTGTGCCTTGTGGTCAGGTG, the RUNX1 binding intensity falls from 1850 to 905.

Compared with CACCGCCGGAGTCCCGGATGTGGTTGCTAGGGCAGC, CTTCGACCCCGGAAGCGCTAACCACCCCGGGGGCCG is lower in RUNX1 binding intensity: 3280 for the first, 1370 for the second.
